Measured values published in PubChem BioAssay AID602253 (Broad Institute, 2012).
Potency and affinity values are given separately. The source made the active and inactive calls.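 The calls were made as follows: active = compounds lowering polarization whose fitted half-maximal concentration is at most twice their top tested dose; inconclusive = flat curve with 30 to 70 percent inhibition, or poor fit; inactive = the rest.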

Biological target: Golgi-associated PDZ and coiled-coil motif-containing protein (Homo sapiens) (UniProt Q9HD26)
Test: disruption of CAL PDZ–reporter peptide interaction – biochemical, fluorescence polarization, Cer-tagged CAL PDZ, dry powder, dose response (AID 602253)

Row | Structure (SMILES) | outcome
1 | O=S(=O)(Nc1ccc(O)c2ccccc12)c1ccccc1 | inactive
2 | CCOc1ccc(S(=O)(=O)Nc2cc(SCC(=O)O)c(O)c3ccccc23)cc1 | inactive
3 | O=C(O)CSc1cc(NS(=O)(=O)c2ccc(Cl)cc2)c2ccccc2c1O | inactive
4 | O=C(O)CSc1cc(NS(=O)(=O)c2ccc(Br)cc2)c2ccccc2c1O | inactive
5 | COc1ccc(S(=O)(=O)Nc2cc(SCC(=O)O)c(O)c3ccccc23)cc1 | inactive
6 | O=S(=O)(Nc1cc(Sc2ccccc2)c(O)c2ccccc12)c1ccc(Cl)cc1 | inactive
